# Source: PubChem (National Center for Advancing Translational Sciences (NCATS))
# PMP22 txn prim: PMP22 gene transcription modulation. S16 Pmp22-F2sN Schwann cells, FLuc/NLuc coincidence luminescence, 24 h. Potency, µM (top dose mostly 57.5 µM), for the others: top-dose activity change, negative = inhibition, hits mostly inhibitors. hit rate 2% among 43,000. AID 1508649; active means clear falling dose curves in both reporters; inconclusive means both reporters move, but less clearly or upward; inactive means either reporter flat; the % is the NLuc reporter signal; further: on the % scale 0 is the no-effect control and ±100 the full control effect
#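 S16 Schwann cells carrying FLuc/NLuc coincidence reporter in the Pmp22 3' UTR treated with compound 24 h at 37C; FLuc then NLuc luminescence read sequentially by dual-luciferase reagents.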
# mTORC1 inh: inhibitors of mTORC1 signaling in Tsc2-/- p53-/- MEF cells | Potency, µM (doses to about 38.3 µM), for inactives: top-dose activity change, negative = inhibition, most hits filed as inhibitors | Tsc2-/- p53-/- MEF, phospho-rpS6 immunofluorescence/PI, 24 h | hit rate 0.78% among 44,000 | AID 493208;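 further: plate controls were DMSO for no effect and rapamycin for full effect; nearly all actives have a fitted effect of over 50% in size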
#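 Read-out: phospho-S6 Alexa-488 intensity over PI intensity per well, scored as % active cells using thresholds from rapamycin (7.5 nM) and DMSO controls. Tsc2-/-, p53-/- MEFs exposed to compound for 24 h; PI cell count recorded as viability.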
# OvCa metastasis: blocks SKOV3ip1 adhesion and invasion in omental model. SKOV3ip1-GFP adhesion/invasion on 3D omental model, fluorescence. Potency, µM (top dose mostly 45.8 µM), for the others: top-dose activity change, negative = inhibition, most hits filed as inhibitors. hit rate 0.1% among 46,000;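 further: plate controls were DMSO wells for no effect and tomatine positive control wells for full effect; nearly all actives have a fitted effect of over 65% in size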
#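 A 3D layer of primary human omental fibroblasts, mesothelial cells, fibronectin and collagen I, grown 48 hr, received SKOV3ip1-GFP cells in serum-free medium plus compounds at 0.36-46 umol/L. After 2 hr RT and 16 hr 37 C, fixed adherent GFP cells were counted; normalized to DMSO and tomatine.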
# NTMT1 inhibitor: NTMT1 methyltransferase inhibition. Q9BV86. NTMT1 MTase-Glo SAH luminescence, purified enzyme. Potency, µM (titrated, usually from 114 µM), without a hit: at the highest dose activity change, negative = inhibition, actives largely listed as inhibitors. hit rate 2.5% among 59,000;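 further: plate controls were DMSO vehicle for no effect and no enzyme for full effect; nearly all actives have a fitted effect of over 65% in size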
# GALC G270D up: galactocerebrosidase G270D activity enhancement, cell-based; P54803; 145M-Twi-hGALC-G270D cells, HMU-beta-Gal fluorescence, 48 h; Potency, µM (highest dose often 57.5 µM), actives largely listed as activators; hit rate 0.1% among 45,000; further: 0% is about no effect; nearly all actives have a fitted effect of over 65% in size
# Target sequence (P54803 whole entry G286D): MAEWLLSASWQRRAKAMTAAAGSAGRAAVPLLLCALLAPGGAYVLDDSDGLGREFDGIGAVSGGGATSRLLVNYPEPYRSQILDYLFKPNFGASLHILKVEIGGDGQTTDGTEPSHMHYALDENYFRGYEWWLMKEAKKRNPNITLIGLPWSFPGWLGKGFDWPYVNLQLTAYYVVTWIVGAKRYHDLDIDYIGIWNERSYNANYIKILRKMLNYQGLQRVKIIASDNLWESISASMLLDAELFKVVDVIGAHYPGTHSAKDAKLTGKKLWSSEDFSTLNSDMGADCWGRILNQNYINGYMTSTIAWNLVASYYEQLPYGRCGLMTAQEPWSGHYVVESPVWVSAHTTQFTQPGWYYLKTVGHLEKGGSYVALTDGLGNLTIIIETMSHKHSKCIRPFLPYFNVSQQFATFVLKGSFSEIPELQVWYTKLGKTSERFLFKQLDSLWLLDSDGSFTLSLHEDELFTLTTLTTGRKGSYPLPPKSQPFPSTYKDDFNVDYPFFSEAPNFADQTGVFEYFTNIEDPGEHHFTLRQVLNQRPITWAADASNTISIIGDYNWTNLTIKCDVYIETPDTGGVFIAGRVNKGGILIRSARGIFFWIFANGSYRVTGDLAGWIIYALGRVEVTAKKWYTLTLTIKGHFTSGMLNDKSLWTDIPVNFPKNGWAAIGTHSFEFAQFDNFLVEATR
#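 qHTS, 1536-well; 145M-Twi-hGALC-G270D cells (WT line also made) in DMEM/F12 + 10% FBS; compound incubation on live cells; HMU-β-gal 0.1 mM final, pH 5.2, NaTC; carbonate stop; fluorescence increase = enhanced residual activity.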
# S16 F2sN tox: toxic to S16 Pmp22-F2sN Schwann cells | S16 Pmp22-F2sN Schwann cells viability, CellTiter-Glo, 24 h | Potency, µM (titrated, usually from 57.5 µM), without a hit: at the highest dose activity change, negative = cytotoxicity, hits mostly cytotoxic | hit rate 0.48% among 43,000; further: on the % scale 0 is the no-effect control and ±100 the full control effect; nearly all actives have a fitted effect of over 65% in size
#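 Viability was measured by CellTiter-Glo luminescence (15 min, room temperature). This followed 24 h at 37 °C of compound exposure (23 nL pin transfer) in S16 Pmp22-F2sN Schwann cells, 500-1,000 per well.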
# * = called active by the depositor; i = inactive; ? = inconclusive; nt = no result given; ! = not confirmed by another sample; [ ] = dose if it differs, or a comment. A selection: hits, their analogues and other compounds. The true share with any hit is near 3.6%. Unless noted, the call rests on the fitted dose curve; in most records, active means well fitted curve in the direction sought with a large enough effect; inconclusive means small, poorly fitted or top-dose-only effect, or another doubt; inactive means no such curve, though single readings can be large; an effect the other way counts as inactive or inconclusive. Potency means the concentration at half of the fitted maximal effect.
SMILES,PMP22 txn prim,mTORC1 inh,OvCa metastasis,NTMT1 inhibitor,GALC G270D up,S16 F2sN tox
COc1ccc(-c2cc(=O)c3c(O)cc(O)cc3o2)cc1O,nt,nt,3%,?,nt,nt
Cc1cccc(CSc2ncc(Cl)c(C(=O)Nc3nnc(C)s3)n2)c1,10%,-2%,i,0%,i,-10%
COc1ccc(CNc2nc(N(CCO)CCO)nc3c2ncn3C(C)C)cc1,nt,nt,nt,8%[57.5 µM],nt,nt
Cc1ccc(CNS(=O)(=O)c2cc3c(cc2Cl)NC(=O)CO3)o1,0%,0%,-17%,89µM*,i,-2%
CS(=O)(=O)c1oc(-c2ccc(F)cc2)nc1S(=O)(=O)c1ccc(Cl)cc1,4.5µM*,?,i,2%,i,5.6µM*
Cc1cc(N(C)C)ccc1-c1nc2ccc(-c3nc4ccc(N5CCN(C)CC5)cc4[nH]3)cc2[nH]1,nt,nt,nt,-8%[57.5 µM],nt,nt
CC(=O)Oc1ccc2c(c1)CC[C@@H]1[C@@H]2CC[C@]2(C)[C@@H](O)CC[C@@H]12,nt,nt,nt,25µM*,i,nt
Cc1ccc(NC(=O)c2cc(-c3ccc(Br)s3)nc3ccccc23)cc1F,?,-9%,-2%,6%,i,32µM*
COc1cccc(C2CC(=O)Nc3cc4c(cc32)OCCO4)c1OC (stereo not given),0%,15µM*,-10%,-20%,i,-33%
CN(C)CCOc1ccc(-c2nc(-c3ccc4c(c3)CC/C4=N/O)c(-c3ccncc3)[nH]2)cc1,nt,nt,nt,25µM*,nt,nt
O=c1cc(CN2CCCN(c3ccc(C(F)(F)F)cn3)CC2)nc2ccccn12,nt,nt,nt,3%,nt,nt
O=C(Nc1ccc2nc(SCC(=O)N3CCCC3)sc2c1)c1cccc(F)c1,-36%,0%,?,89µM*,i,-5%
O=c1oc2c3c(ccc2c2ccccc12)OCN(Cc1ccc(Cl)cc1)C3,?,1%,-10%,-10%,i,2%
O=C(O)C[C@H](O)C[C@H](O)/C=C/c1c(C2CC2)nc2ccccc2c1-c1ccc(F)cc1,nt,nt,nt,40µM*!,nt,nt
C(#Cc1cccc(CN2CCOCC2)c1)CCN1CCCCC1,nt,nt,nt,0%[57.5 µM],nt,nt
COc1ccc(-c2cnc(N3CCC(C(N)=O)CC3)s2)cc1OC,nt,nt,nt,4%,nt,nt
O=C(O)c1ccc(-n2cccc2/C=C2\SC(=O)N(Cc3ccccc3Cl)C2=O)cc1,nt,nt,nt,50µM*,nt,nt
CCOCCCn1c(=N)c(C(=O)NC(C)c2ccccc2)cc2c(=O)n3cc(C)ccc3nc21 (stereo not given),-23%,14%,-1%,?,i,5%
C=C(C)C1CCC2(C(=O)O[C@@H]3O[C@H](CO[C@@H]4O[C@H](CO)[C@@H](O)[C@H](O)[C@H]4O)[C@@H](O)[C@H](O[C@@H]4O[C@@H](C)[C@H](O)[C@@H](O)[C@H]4O)[C@H]3O)CCC3(C(=O)O)C(CCC4C5(C)CCC(O)C(C)(C)C5CCC43C)C12 (stereo not given in full),nt,nt,nt,-2%[12.6 µM],nt,nt
COc1ccc(NC(=O)c2ccc(NC(=O)CCS(=O)(=O)c3cccs3)cc2)cc1,?,-23%,-20%,4%,i,1%
Cc1cc(N[S+](=O)([O-])c2ccc(NC(=O)Cc3ccc4c(c3)CCO4)cc2)no1,nt,nt,nt,11%,nt,nt
CCOC(=O)c1c(C)nn(-c2cccc([N+](=O)[O-])c2)c1C,nt,nt,nt,20%[57.5 µM],nt,nt
Cc1cc(C)c(-c2n[nH]c3c2C(c2ccccc2F)N(Cc2ccco2)C3=O)c(O)c1 (stereo not given),?,13µM*,-22%,7%,i,-15%
Cc1cc(-c2nnc3n2CCCCCC3)c(C)n1-c1ccccc1,nt,nt,nt,12%,nt,nt
Cc1ccc2onc(CNC(=O)N3CCN(c4cccc(C(F)(F)F)c4)CC3)c2c1,-6%,1%,1%,16%,i,11%
SMILES,PMP22 txn prim,mTORC1 inh,OvCa metastasis,NTMT1 inhibitor,GALC G270D up,S16 F2sN tox
Cc1ccccc1CNC(=O)CCCn1c(=O)c2cccn2c2ccccc21,16µM*,-2%,i,-1%,i,-11%
CC(O)C(O)/C=C/C=C/C(=O)O[C@@H]1C=C(C(=O)O)[C@](O)(CO)[C@@]2(C)CCCC(C)(C)[C@H]12 (stereo not given in full),nt,nt,nt,4%[29.8 µM],nt,nt
Cc1cc(N2CCN(C)CC2)nc2ccc(NC(=O)Nc3ccc(F)cc3)cc12,?,-2%,i,?,i,?
CC(=O)N1CCN(c2ccc(O)cc2)CC1,nt,nt,nt,28µM*,i,nt
O=C(Nc1ccc2c(c1)OCCO2)c1ccc(-c2nc3ccccc3[nH]2)cc1,nt,nt,nt,1%,nt,nt
CCN(c1ccccc1)S(=O)(=O)c1ccc(NC(=O)c2nc(S(C)(=O)=O)ncc2Cl)cc1,1.7µM*,3.3µM*,?,-6%,i,4.5µM*
CC[C@H](NC(=O)[C@H](CS(=O)(=O)CC1CC1)N[C@@H](c1ccc(F)cc1)C(F)(F)F)C(=O)C(=O)NC1CC1,nt,nt,nt,11%,nt,nt
COc1ccc(NC(=O)c2ccc(-c3ccc(-c4nnc(C)o4)cc3C)cc2)cc1N1CCN(C)CC1,nt,nt,nt,4%[57.5 µM],nt,nt
Cc1ccc(Nc2c3c(nc4nncn24)CCC3)cc1,?,2%,7%,4%,i,4%
Cc1c(C(=O)OC2CCCCC2)[nH]c2c1C(=O)CC(c1ccc(F)cc1)C2 (stereo not given),?,-3%,11%,0%,i,3%
Cc1cccc(N(C)C(=S)Oc2ccc3c(c2)C2CCC3C2)c1 (stereo not given),nt,nt,nt,22%[57.5 µM],i,nt
